Source: PubChem BioAssay (NCI)
This is part of a sample that, as a whole, favours compounds with a hit. Of some 83,000 tested, about 20% had one in any assay.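 Each cell line was grown in a 96-well plate and treated with one concentration of compound for 48 hours. Values below 10 were considered active.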 Values without a mark were called inactive. Calls of active or inactive are those of the source.

What was measured:
Test in all cases: NCI-60 one-dose screen, 48 h (100 = growth as untreated, 0 = no growth, -100 = all killed)
Conditions in all cases: 10 µM unless noted
NCI-H23 lung = tested on: NCI-H23 lung
NCI-H322M lung = tested on: NCI-H322M lung
HOP-62 NSCLC = tested on: HOP-62 NSCLC
NCI-H460 lung = tested on: NCI-H460 lung
HOP-92 NSCLC = tested on: HOP-92 NSCLC
NCI-H522 lung = tested on: NCI-H522 lung
A549/ATCC NSCLC = tested on: A549/ATCC NSCLC
786-0 renal = tested on: 786-0 renal
DU-145 prostate = tested on: DU-145 prostate
K-562 leukemia = tested on: K-562 leukemia
MALME-3M melanoma = tested on: MALME-3M melanoma
MDA-MB-231 breast = tested on: MDA-MB-231 breast
RXF 393 renal = tested on: RXF 393 renal
SF-268 CNS = tested on: SF-268 CNS
SF-295 CNS = tested on: SF-295 CNS
UACC-257 melanoma = tested on: UACC-257 melanoma
M14 melanoma = tested on: M14 melanoma
COLO 205 colon = tested on: COLO 205 colon
SF-539 CNS = tested on: SF-539 CNS

Compound	growth (NCI-H23 lung)	growth (NCI-H322M lung)	growth (HOP-62 NSCLC)	growth (NCI-H460 lung)	growth (HOP-92 NSCLC)	growth (NCI-H522 lung)	growth (A549/ATCC NSCLC)	growth (786-0 renal)	growth (DU-145 prostate)	growth (K-562 leukemia)	growth (MALME-3M melanoma)	growth (MDA-MB-231 breast)	growth (RXF 393 renal)	growth (SF-268 CNS)	growth (SF-295 CNS)	growth (UACC-257 melanoma)	growth (M14 melanoma)	growth (COLO 205 colon) [%]	growth (SF-539 CNS) [%]
Cc1cccc2c(N)c3ccccc3nc12	-39.6% (active)	-2.56% (active)	-7.52% (active)	-17.4% (active)	-20.4% (active)	-36% (active)	-68.6% (active)	-9.45% (active)	6.74% (active)	6.25% (active)	-37.2% (active)	-24.2% (active)	-48.2% (active)	-1.12% (active)	5.09% (active)	-22.2% (active)	-55% (active)	–	–
CC(C)=CCCC(C)C1=C(O)C(=O)C(C)=CC1=O (stereo not drawn)	97%	112%	125%	124%	–	-55.5% (active)	110%	93.2%	99.6%	-45.3% (active)	69.3%	40.5%	58.5%	93.7%	120%	120%	107%	50.3	96.3
CC(=O)N1CC(=O)NC1=S	98.3%	102%	97.7%	103%	102%	92.2%	94.9%	102%	105%	97.4%	95%	98.3%	104%	98.2%	102%	90.4%	95.1%	–	101
